The target in assay [1] is Glutathione peroxidase 1 (Homo sapiens) (UniProt P07203). The assay is described as follows: Primary qHTS Assay for Inhibitors of Recombinant Selenoprotein Glutathione Peroxidase 1 (GPX1) (AID 1845191). Further: nearly all actives have a fitted effect of over 65% in size. Further: potency means the concentration at half of the fitted maximal effect. A digest of the protocol:
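GR-coupled assay: compounds preincubated 30 min at room temperature with GPX1, then reaction started with CHP; final 10 nM GPX1, 1 mM GSH, 0.5 mM CHP, 0.5 mM NADPH, 100 nM GR, 0.01% BSA, pH 7.5 Tris buffer. NADPH fluorescence (340/450 nm) read at 0 and 15 min.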
A general note: Quantitative high-throughput screening tests each substance at several concentrations.

The target in assay [2] is Phospholipid hydroperoxide glutathione peroxidase GPX4 (Homo sapiens) (UniProt P36969). The assay is described as follows: Primary qHTS Assay for Inhibitors of Recombinant Selenoprotein Glutathione Peroxidase 4 (GPX4) (AID 1845192). Further: nearly all actives have a fitted effect of over 65% in size. Further: potency means the concentration at half of the fitted maximal effect. The procedure, abridged: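 GR-coupled assay: recombinant GPX4 preincubated 30 min with compound at room temperature; final 200 nM GPX4, 1 mM GSH, 0.5 mM cumene hydroperoxide, 0.5 mM NADPH, 100 nM GR, 0.01% BSA, pH 7.5 Tris. NADPH fluorescence (340/450 nm) read at 0 and 15 min.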

Assay [3] is described as follows: qHTS drug screen for cell cycle checkpoint inhibitors in PARPi-resistant BRCA-mutant ovarian cancer cell lines. (AID 1963452; calls by dose curve). Conditions: PEO1/OlaR viability, CellTiter-Glo luminescence, 96 h, stronger effect = lower value. The procedure, abridged:
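PEO1, PEO4 and PEO1/OlaR ovarian cancer cells, 600 per well, exposed 96 h at 37C to a dilution series. Viability read by CellTiter-Glo luminescence, normalized to DMSO and empty wells; activity summarized as Z-AUC.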

In PubChem BioAssay (NCATS) one finds Potency and Z-AUC data, which are given here for 21 compounds.

Records with an inconclusive call do not appear. The source made the active and inactive calls. Unless noted, the call rests on the fitted dose curve; in most records, active means well fitted inhibition curve with a large enough effect; inconclusive means small, poorly fitted or top-dose-only effect; inactive means flat fitted curve, though single readings scatter.

Sequence of Glutathione peroxidase 1 (Homo sapiens) (P07203 whole entry, looked up): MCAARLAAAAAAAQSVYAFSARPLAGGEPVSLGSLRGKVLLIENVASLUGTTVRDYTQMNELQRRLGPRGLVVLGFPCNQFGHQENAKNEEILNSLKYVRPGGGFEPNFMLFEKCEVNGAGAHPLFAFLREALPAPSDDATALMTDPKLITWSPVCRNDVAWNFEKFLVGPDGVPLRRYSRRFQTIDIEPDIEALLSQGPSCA
Sequence of Phospholipid hydroperoxide glutathione peroxidase GPX4 (Homo sapiens) (P36969 whole entry, looked up): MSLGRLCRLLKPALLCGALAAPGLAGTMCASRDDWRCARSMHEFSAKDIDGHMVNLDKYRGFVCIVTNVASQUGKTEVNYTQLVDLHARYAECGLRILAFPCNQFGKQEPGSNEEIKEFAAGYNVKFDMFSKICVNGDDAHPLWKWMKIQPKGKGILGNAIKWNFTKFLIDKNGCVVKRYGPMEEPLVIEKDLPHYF

Consider `OC[C@H]1OC(O)C[C@@H](O)[C@@H]1O` (stereo not given in full), for which the Potency entry in assay [1] and in assay [2] was “inactive” each time.

On to `CCCCCCCC(=O)N[C@H](CN1CCCC1)[C@H](O)c1ccc2c(c1)OCCO2`, for which the Potency entry in assay [1] and in assay [2] was “inactive” in each case.

In the case of `CCC(C)C(NC(=O)C(Cc1ccc(O)cc1)NC(=O)C(NC(=O)C(CCCN=C(N)N)NC(=O)C(N)CC(=O)O)C(C)C)C(=O)NC(Cc1cnc[nH]1)C(=O)N1CCCC1C(=O)NC(Cc1ccccc1)C(=O)O` (stereo not given), the Potency result in assay [1] and in assay [2] was “inactive” each time.

Turning to `CCCCCCCCCCCCOC(=O)CS(=O)(=O)O`, in assay [1], the Potency entry is “inactive”. The Potency in assay [2] was 14.1 µM (active).

With `CCCCCCC(COC(=O)c1cccnc1)(COC(=O)c1cccnc1)COC(=O)c1cccnc1`, the Potency entry in assay [1] and in assay [2] was “inactive” in each case.

As to `CCCCCCCCN=C(N)NC(N)=NCc1ccc(Cl)c(Cl)c1`, the Potency result in assay [1] and in assay [2] was “inactive” each time.

Consider `Clc1ccc(CCCOCCCN2CCCCC2)cc1`, for which the Potency entry in assay [1] and in assay [2] was “inactive” throughout.

Regarding `OC(c1ccccc1)(c1ccccc1)C12CC[N+](CCOCc3ccccc3)(CC1)CC2`, the Potency entry in assay [1] and in assay [2] was “inactive” in each case.

As for `O=C(OC1C(OC(=O)c2cccnc2)C(OC(=O)c2cccnc2)C(OC(=O)c2cccnc2)C(OC(=O)c2cccnc2)C1OC(=O)c1cccnc1)c1cccnc1` (stereo not given), the Potency result in assay [1] and in assay [2] was “inactive” each time.

Consider `C[C@](C#N)(COc1cc(C#N)ccc1C(F)(F)F)NC(=O)c1ccc(SC(F)(F)F)cc1`, for which the Potency entry in assay [1] and in assay [2] was “inactive” each time.

For the compound `CCC(C)CC(C)CCCCCCCCC(=O)N[C@H]1C[C@@H](O)[C@@H](NCCN)NC(=O)[C@@H]2[C@@H](O)CCN2C(=O)[C@H]([C@H](O)CCN)NC(=O)[C@H]([C@@H](O)[C@H](O)c2ccc(O)cc2)NC(=O)[C@@H]2C[C@@H](O)CN2C(=O)[C@H]([C@@H](C)O)NC1=O` (stereo not given in full), the Potency entry in assay [1] and in assay [2] was “inactive” each time.

For `CCCCCCCCCCCCCCCCCC(=O)NCCCC[C@H](NC(=O)CC[C@@H](NC(=O)[C@H](C)NC(=O)[C@@H](C)O[C@H]1[C@H](O)[C@@H](CO)OC(O)[C@@H]1NC(C)=O)C(N)=O)C(=O)O` (stereo not given in full), the Potency result in assay [1] and in assay [2] was “inactive” throughout.

As for `CCCCCCCCCC(=O)OC1(c2ccc(Cl)cc2)CCN(CCCC(=O)c2ccc(F)cc2)CC1`, the Potency result in assay [1] and in assay [2] was “inactive” each time.

As for `CN[C@@H]1[C@@H](O[C@H]2O[C@H](CO)[C@@H](N)[C@H](O)[C@H]2O)O[C@H]2C[C@@H](N)[C@H](O[C@H]3[C@H](O)[C@@H](O)[C@H](N)C[C@@H]3N)O[C@@H]2[C@@H]1O`, the Potency entry in assay [1] and in assay [2] was “inactive” each time.

As for `CC(C)C[C@H]1C(=O)O[C@H](Cc2ccc(N3CCOCC3)cc2)C(=O)N(C)[C@@H](CC(C)C)C(=O)O[C@H](C)C(=O)N(C)[C@@H](CC(C)C)C(=O)O[C@H](Cc2ccc(N3CCOCC3)cc2)C(=O)N(C)[C@@H](CC(C)C)C(=O)O[C@H](C)C(=O)N1C`, the Potency result in assay [1] and in assay [2] was “inactive” each time.

Consider `CC(C)=C/C(C)=N\Nc1nncc2ccccc12`, for which the Potency result in assay [1] and in assay [2] was “inactive” each time.

With `CO/N=C(\C(=O)N[C@@H]1C(=O)N2C(C(=O)O)=C(Cn3ccc(=N)n3CCO)CS[C@H]12)c1csc(N)n1`, in assay [1], the Potency was 18 µM (active). Further, the Potency entry in assay [2] is “inactive”.

As for `COc1ccc(-c2c(Cl)ncn2-c2ccc(S(N)(=O)=O)cc2)cc1F`, the Potency entry in assay [1] and in assay [2] was “inactive” each time.

Consider `O=C(OCCN(CCO)CCO)c1ccccc1O`, for which the Potency entry in assay [1] and in assay [2] was “inactive” in each case.

On to `CC[C@H](C)[C@@H]([C@@H](CC(=O)N1CCC[C@H]1[C@H](OC)[C@@H](C)C(=O)NCCc1ccccc1)OC)N(C)C(=O)[C@@H](NC(=O)[C@H](C(C)C)N(C)C)C(C)C`, for which the Potency entry in assay [1] and in assay [2] was “inactive” each time.

Take `O=C(Nc1ccc(-c2ccnc(Nc3ccc(N4CCOCC4)cc3)n2)cc1)[C@@H]1CCCN1`: the Potency entry in assay [1] and in assay [2] was “inactive” each time. Besides, the Z-AUC is -0.466 (inactive) in assay [3], 0.455 in assay [3] (measured here: PEO1 parental Z-AUC) and 0.0561 in assay [3] (measured here: PEO4 Z-AUC).
